Several values for one entry are separate records, joined by “and”; a condition that tells them apart may be missing. Equal entries are not always repeated. Records with an inconclusive call do not appear. Activity calls are given as the source filed them. Unless noted, the call rests on the fitted dose curve; in most records, active means well fitted curve in the direction sought with a large enough effect; inconclusive means small, poorly fitted or top-dose-only effect, or another doubt; inactive means no such curve, though single readings can be large; an effect the other way counts as inactive or inconclusive.
Assays:
[1] = qHTS assay for small molecule disruptors of the mitochondrial membrane potential - 5 hr assay (AID 651755; calls by dose curve; further: on the % scale 0 is the no-effect control and ±100 the full control effect; nearly all actives have a fitted effect of over 40% in size)
Method in brief: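 HepG2 cells (2,000/well), attached overnight, exposed to compound 5 hr at 37C, then Mito-MPS dye 30 min. Fluorescence read for monomers (490/535 nm) and aggregates (540/590 nm).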

[2] = molecular target: Tumor necrosis factor (Homo sapiens) (UniProt P01375); experiment: qHTS assay to identify small molecules that stimulate Tumor Necrosis Factor-alpha (TNF-alpha) secretion (AID 651757; active means well fitted curve in the direction sought with a large enough effect in the signal ratio; the % refers to the signal ratio; further: 0% is about no effect)
Method in brief: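 THP-1 cells (3000/well) exposed to compounds 17 hrs at 37 C. Secreted TNF-alpha detected by HTRF with cryptate- and XL665-labeled anti-TNF-alpha antibodies after 3 hr at room temperature.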

[3] = molecular target: Peroxisome proliferator-activated receptor alpha (Homo sapiens) (UniProt Q07869); experiment: qHTS assay for small molecule agonists of the peroxisome proliferator-activated receptor alpha (PPARalpha) signaling pathway (AID 651778); conditions: PathHunter PPARalpha complementation, chemiluminescence, 6 h; active compounds read high; further: % of control where 0% means no effect
Method in brief: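 Enzyme-fragment complementation assay in which ligand-bound PPARalpha translocates and forms an active enzyme that generates chemiluminescence. Cells were plated overnight, exposed to compound for 6 hr at 37 C, and then given detection reagent for 60 min at room temperature.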

[4] = molecular target: Nuclear receptor ROR-gamma (Homo sapiens) (UniProt P51449); experiment: qHTS assay for small molecule antagonists of the retinoid-related orphan receptor gamma (ROR-gamma) signaling pathway (AID 651802);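 further: luciferase reporter luminescence driven by ROR response element; series mostly up to about 92 µM; on the % scale 0 is the no-effect control and ±100 the full control effect; nearly all actives have a fitted effect of over 60% in size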
Method in brief: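 CHO cells with TET-inducible ROR-gamma and RORE-luciferase reporter, dosed then doxycycline-induced. After 16 h at 37C, One-Glo luminescence read; decreased signal indicates antagonism.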

[5] = qHTS assay for small molecule agonists of the antioxidant response element (ARE) signaling pathway measured by Nrf2-dependant transcriptional activity (AID 720636; active means well fitted curve in the direction sought with a large enough effect in the repeat runs; an effect the other way counts as inactive or inconclusive; further: % of control where 0% means no effect)
Method in brief: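 ARE-luc HepG2 cells carrying an Nrf2-responsive luciferase reporter were plated in medium with 1% dialyzed FBS, left 6 hr at 37 C to attach, then exposed to compound for 16 hr. Luciferase luminescence was read after ONE-Glo addition.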

[6] = qHTS assay for small molecule antagonists of the retinoid-related orphan receptor gamma (ROR-gamma) signaling pathway - cell viability counter screen (AID 720652; active means well fitted curve in the direction sought with a large enough effect in the repeat runs; an effect the other way counts as inactive or inconclusive;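 further: series mostly up to about 92 µM; compound exposure lasted 16 hr before ATP read; on the % scale 0 is the no-effect control and ±100 the full control effect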)
Method in brief: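 CHO cells carrying TET-inducible ROR and RORE-luciferase reporter, plated 5 hr, then dosed with compound plus doxycycline. After 16 hr at 37 C, viability read as intracellular ATP by CellTiter-Glo luminescence.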

[7] = qHTS assay for small molecule agonists of the antioxidant response element (ARE) signaling pathway measured by Nrf2-dependant transcriptional activity - cell viability counter screen (AID 720653; active means well fitted curve in the direction sought with a large enough effect in the repeat runs; an effect the other way counts as inactive or inconclusive; further: on the % scale 0 is the no-effect control and ±100 the full control effect); conditions: ARE-bla HepG2 viability, CellTiter-Glo ATP luminescence, 16 h; active compounds read low
Method in brief: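 ARE-bla HepG2 cells treated with compounds for 16 h at 37C; this counter screen measures viability as intracellular ATP by CellTiter-Glo luminescence after 30 min at room temperature.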

[8] = qHTS assay for cell viability of HEK293 cells (AID 743288); conditions: ATP luminescence (CellTiter-Glo), 18 h, active compounds read low; further: on the % scale 0 is the no-effect control and ±100 the full control effect; nearly all actives have a fitted effect of over 50% in size
Method in brief: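 Luminescent ATP quantitation served as the viability read-out. Cells (parental HEK293, 2,000/well) received compounds after at least 5 h at 37 C and were exposed for 18 h before a 30 min room-temperature reagent step.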

[9] = qHTS assay for environmental chemicals that activate the Aryl hydrocarbon Receptor (AhR) signaling pathway (AID 651777); conditions: 1A2-DRE human hepatoma cells, luciferase, 24 h; activation: active compounds read high; further: % of control where 0% means no effect; nearly all actives have a fitted effect of over 15% in size
Method in brief: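 Human hepatoma 1A2-DRE cells, stably carrying a dioxin response element and CYP1A2 promoter driving luciferase, were exposed to compounds for 24 hr at 37 C and 5% CO2. Luciferase signal was then read after 30 min One-Glo at room temperature.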

[10] = qHTS assay to identify small molecules that stimulate interleukin-8 (IL-8) secretion (AID 651758; active means well fitted activation curve with a large enough effect in the signal ratio; the % refers to the signal ratio; further: 0% is about no effect)
Method in brief: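 THP-1 cells (2000/well) exposed to compound 16 h at 37 C; secreted IL-8 then detected by HTRF with cryptate- and XL665-labelled anti-IL-8 antibody pair after 1-3 h at room temperature.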

Nuclear receptor ROR-gamma (Homo sapiens), sequence (P51449 whole entry, looked up): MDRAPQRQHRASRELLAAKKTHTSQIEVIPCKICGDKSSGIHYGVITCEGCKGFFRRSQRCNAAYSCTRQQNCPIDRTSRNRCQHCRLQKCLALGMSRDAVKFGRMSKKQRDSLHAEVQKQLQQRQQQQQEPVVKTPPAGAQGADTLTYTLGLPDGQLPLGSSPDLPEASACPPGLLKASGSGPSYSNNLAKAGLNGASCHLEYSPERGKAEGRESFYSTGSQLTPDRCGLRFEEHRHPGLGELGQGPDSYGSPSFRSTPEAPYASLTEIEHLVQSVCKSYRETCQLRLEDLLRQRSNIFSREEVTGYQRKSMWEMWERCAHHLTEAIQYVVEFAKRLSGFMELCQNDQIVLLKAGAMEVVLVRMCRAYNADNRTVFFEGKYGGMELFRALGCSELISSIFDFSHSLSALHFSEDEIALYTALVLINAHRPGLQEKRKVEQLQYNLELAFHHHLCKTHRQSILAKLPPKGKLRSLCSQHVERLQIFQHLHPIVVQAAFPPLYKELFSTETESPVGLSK
Peroxisome proliferator-activated receptor alpha (Homo sapiens), sequence (Q07869 whole entry, looked up, the tested form may be a part): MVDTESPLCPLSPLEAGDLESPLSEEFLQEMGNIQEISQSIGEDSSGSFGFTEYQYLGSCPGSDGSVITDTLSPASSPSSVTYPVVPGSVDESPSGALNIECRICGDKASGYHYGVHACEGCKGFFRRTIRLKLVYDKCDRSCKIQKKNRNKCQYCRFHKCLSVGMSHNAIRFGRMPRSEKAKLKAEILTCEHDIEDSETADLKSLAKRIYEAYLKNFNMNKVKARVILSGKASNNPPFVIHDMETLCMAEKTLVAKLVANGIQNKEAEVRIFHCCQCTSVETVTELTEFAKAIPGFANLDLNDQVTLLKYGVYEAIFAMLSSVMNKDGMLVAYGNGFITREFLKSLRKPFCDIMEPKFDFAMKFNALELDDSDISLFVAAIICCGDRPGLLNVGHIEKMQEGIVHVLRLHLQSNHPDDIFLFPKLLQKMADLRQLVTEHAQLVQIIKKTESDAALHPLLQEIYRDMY
Tumor necrosis factor (Homo sapiens), sequence (P01375 whole entry, looked up): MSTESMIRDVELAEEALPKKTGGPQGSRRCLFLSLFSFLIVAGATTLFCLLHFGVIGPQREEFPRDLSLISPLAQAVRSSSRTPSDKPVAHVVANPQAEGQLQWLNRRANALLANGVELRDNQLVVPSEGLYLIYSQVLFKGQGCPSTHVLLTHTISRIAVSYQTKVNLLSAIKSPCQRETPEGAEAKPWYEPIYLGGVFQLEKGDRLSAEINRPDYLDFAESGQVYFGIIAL

CC(C)(O)C(=O)O
inactive: Potency [1] | Potency [2] | max response [3] 4.71% | Potency [4] | outcome [5] | Potency [6] | max response [7] 1.81% | max response [8] 1.23%

Fc1ccccc1
inactive: Potency [1] | Potency [2] | max response [3] 1.57% | Potency [4] | outcome [5] | Potency [6] | max response [7] 8.77% | max response [8] 9.93%

CNC(=O)c1ccccc1
inactive: Potency [1] | Potency [2] | max response [3] -1.17% | Potency [4] | outcome [5] | Potency [6] | max response [7] -3.92% | max response [8] 8.06%

O=Cc1ccccc1Cl
inactive: Potency [1] | Potency [2] | max response [3] -3.69% | Potency [4] | outcome [5] | Potency [6] | max response [7] -4.5% | max response [8] -11.9%

C/C=C(/C)C#N
inactive: Potency [1] | Potency [2] | max response [3] -2.14% | Potency [4] | outcome [5] | max response [7] -5.17% | max response [8] 0.0053%

Clc1ccccn1
inactive: Potency [1] | Potency [2] | Potency [4] | outcome [5] | max response [7] -1.74% | max response [8] -2.77%

N#Cc1ccccc1
inactive: Potency [1] | Potency [2] | max response [3] -0.81% | Potency [4] | outcome [5] | Potency [6] | max response [7] 0.163% | max response [8] 7.56%

COc1cccc(N)c1
inactive: Potency [1] | Potency [2] | Potency [4] | outcome [5] | Potency [6] | max response [7] 10.6% | max response [8] -0.119%

CCNc1ccccc1
inactive: Potency [1] | Potency [2] | max response [3] -1.14% | Potency [4] | outcome [5] | max response [7] -0.56% | max response [8] -1.34%

CC(=O)OCc1ccco1
inactive: Potency [1] | Potency [2] | max response [3] -0.503% | Potency [4] | outcome [5] | max response [7] -8.3%

CC(=O)OCCC(C)C
inactive: Potency [1] | Potency [2] | activation [9] 0.441% | Potency [4] | outcome [5] | max response [7] -11% | max response [8] 3.44%

Nc1nc(CC(=O)O)cs1
inactive: Potency [1] | Potency [2] | max response [3] 1.57% | Potency [4] | outcome [5] | max response [7] 4.24% | max response [8] -0.757%

C/C=C1\CC2C=CC1C2 (stereo not given)
inactive: Potency [1] | Potency [2] | activation [9] -0.171% | Potency [4] | outcome [5] | Potency [6] | max response [7] -2.33% | max response [8] 9.62%

Cc1ccccc1C(=O)O
inactive: Potency [1] | Potency [2] | max response [3] -0.184% | Potency [4] | outcome [5] | Potency [6] | max response [8] -7.38%

C=CCCC
inactive: Potency [1] | Potency [2] | max response [3] -5.85% | Potency [4] | outcome [5] | Potency [6] | max response [7] 3.55% | max response [8] -5.1%

CN(C)CCCCl
inactive: Potency [1] | Potency [2] | max response [3] -1.33% | Potency [4] | outcome [5] | Potency [6] | max response [8] 7.77%

C=C(C)C(=O)OCCCCCC
inactive: Potency [1] | Potency [2] | max response [3] -8.01% | Potency [4] | outcome [5] | Potency [6] | max response [7] -4.89% | max response [8] 6.76%

CCOc1cccc(N)c1
inactive: Potency [1] | Potency [2] | max response [3] 0.865% | Potency [4] | outcome [5] | Potency [6] | max response [7] -7.78% | max response [8] 5.75%

CCN(C(=O)N(CC)c1ccccc1)c1ccccc1
inactive: Potency [1] | Potency [2] | max response [3] -4.39% | Potency [4] | outcome [5] | Potency [6] | max response [8] -19.1%

Cc1ccc(Cl)cc1N
inactive: Potency [1] | Potency [2] | max response [3] -6.36% | Potency [4] | outcome [5] | max response [7] 6.01% | max response [8] 3.66%

Cc1cccc(C)c1[N+](=O)[O-]
inactive: Potency [1] | Potency [10] | activation [9] -1.35% and 15.8% | max response [3] 0.937% and 0.387% | Potency [4] | outcome [5] | Potency [6] | max response [7] -4.95% and -2.18% | max response [8] -0.503% and 0.264%

CCCCC(CC)CNCC(CC)CCCC (stereo not given)
inactive: Potency [1] | Potency [2] | max response [3] -0.499% | Potency [4] | outcome [5] | Potency [6] | max response [7] 3.58% | max response [8] -4.58%

C1CCC2OC2C1 (stereo not given)
inactive: Potency [1] | Potency [2] | max response [3] -2.34% | Potency [4] | outcome [5] | Potency [6] | max response [7] -3.72% | max response [8] -1.95%

Cc1c(N)cccc1[N+](=O)[O-]
inactive: Potency [1] | Potency [2] | max response [3] -5.39% | Potency [4] | outcome [5] | Potency [6] | max response [7] 12.6% | max response [8] 11.6%

COC(=O)CCC(=O)OC
inactive: Potency [1] | Potency [10] | max response [3] 7.56% | Potency [4] | outcome [5] | Potency [6] | max response [7] -12.8% | max response [8] 2.75%

Nc1cccc2c(=O)[nH][nH]c(=O)c12
inactive: Potency [1] | activation [9] 0.365% | max response [3] 0.513% | Potency [4] | outcome [5] | Potency [6] | max response [7] 4.98% | max response [8] 0.895%

CC(=O)c1nccs1
inactive: Potency [1] | Potency [10] | max response [3] -1.62% | Potency [4] | outcome [5] | Potency [6] | max response [7] 25.7% | max response [8] -7.91%

Cc1ccc2oc(=O)ccc2c1
inactive: Potency [1] | activation [9] 8.69% and -0.308% | max response [3] 7.89% and -0.114% | Potency [6] | max response [7] -9.69% and -6.43% | max response [8] 2.42% and -2.56%

Source: PubChem BioAssay (NCATS)
